Compounds without any hit were thinned out: in the full panel of roughly 79,000, 15% have a hit. A number with no mark means an inactive call. The source made the active and inactive calls. Rule as the data show it: active = growth inhibition above about 70%; inactive = the rest.
Assays:
[1] = NCI Yeast Anticancer Drug Screen. Data for the rad52 strain (AID 147);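 also: 0% = growth of vehicle-treated control cultures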; conditions: S. cerevisiae rad52 mutant growth inhibition, active compounds read high
Procedure, shortened: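 Growth of repair-deficient yeast cells was compared between compound-treated and vehicle-treated cultures to give percent inhibition.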

[2] = NCI Yeast Anticancer Drug Screen. Data for the wt1 strain (AID 149);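 also: 0% = growth of vehicle-treated wt1 cultures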; conditions: S. cerevisiae wt1 strain (SPY 50644) growth inhibition, active compounds read high
Procedure, shortened: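 The wt1 strain was treated with compounds, and growth was compared with vehicle-treated cultures to give inhibition.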

[3] = NCI Yeast Anticancer Drug Screen. Data for the rad50EPP+ strain (AID 151);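 also: 0% = growth of vehicle-treated control cultures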; conditions: S. cerevisiae rad50 mutant strain, active compounds read high
Procedure, shortened: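 Measured: growth inhibition of rad50EPP+ yeast. Reference: vehicle-treated controls. Screen uses strains with defined genetic alterations in DNA damage repair or cell cycle control.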

[4] = NCI Yeast Anticancer Drug Screen. Data for the mgt1 strain (AID 153); conditions: S. cerevisiae mgt1 mutant growth inhibition, active compounds read high
Procedure, shortened: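 Compounds were applied to mgt1 mutant yeast, and growth was then compared against vehicle-treated control cultures to give percent inhibition.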

[5] = NCI Yeast Anticancer Drug Screen. Data for the rad50 strain (AID 155);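 also: 0% = growth of vehicle-only cultures of the same strain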; conditions: S. cerevisiae rad50 strain growth inhibition, active compounds read high
Procedure, shortened: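 Cells are treated with compound, grown, and their growth is then scored against vehicle-only cultures of the same repair-deficient yeast strain.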

[6] = NCI Yeast Anticancer Drug Screen. Data for the mec2-1 strain (AID 157); conditions: S. cerevisiae mec2-1 strain, active compounds read high
Procedure, shortened: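 Compounds were applied to mec2-1 yeast cells. Their growth was then compared with that of vehicle-treated cultures to give growth inhibition.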

[7] = NCI Yeast Anticancer Drug Screen. Data for the rad14 strain (AID 159);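 also: 0% = growth of vehicle-treated control cultures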; conditions: S. cerevisiae rad14 strain growth inhibition, active compounds read high
Procedure, shortened: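 Readout: yeast growth inhibition, referenced to vehicle-only cultures. Strain bears a defined alteration in DNA damage repair.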

[8] = NCI Yeast Anticancer Drug Screen. Data for the sgs1 mgt1 strain (AID 161);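 also: 0% = growth of cultures given vehicle only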; conditions: S. cerevisiae sgs1 mgt1 strain, active compounds read high
Procedure, shortened: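 Yeast cells carrying a defined DNA-repair defect were exposed to test compounds. Growth inhibition was measured relative to vehicle-treated controls.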

[9] = NCI Yeast Anticancer Drug Screen. Data for the CLN2oe strain (AID 163);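 also: 0% = growth of vehicle-only control cultures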; conditions: S. cerevisiae CLN2oe strain, active compounds read high
Procedure, shortened: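 Cells of an engineered yeast line with disturbed cell-cycle regulation are treated with compound. Inhibition of growth is then calculated relative to the vehicle-treated reference.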

[10] = NCI Yeast Anticancer Drug Screen. Data for the cln2 rad14 strain (AID 165);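 also: 0% = growth equal to vehicle treated cultures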; conditions: S. cerevisiae cln2 rad14 strain, active compounds read high
Procedure, shortened: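 Strain: cln2 rad14 yeast, altered in cell cycle control and DNA damage repair. Read-out: growth inhibition vs vehicle.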

[11] = NCI Yeast Anticancer Drug Screen. Data for the bub3 strain (AID 167); conditions: S. cerevisiae bub3 mutant strain, active compounds read high
Procedure, shortened: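 Part of a panel of yeast mutants defective in DNA damage repair or cell cycle regulation. Each strain is grown with compound, and inhibition is calculated relative to solvent-treated cultures.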

[12] = NCI Yeast Anticancer Drug Screen. Data for the wt2 strain (AID 169);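 also: 0% = growth of vehicle-treated yeast cultures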; conditions: S. cerevisiae wt2 strain growth inhibition, active compounds read high
Procedure, shortened: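 Growth of compound-treated yeast is measured and expressed as inhibition relative to vehicle-only controls.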

[13] = NCI Yeast Anticancer Drug Screen. Data for the mlh1 strain (AID 171);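 also: 0% = growth of vehicle-treated control cultures of the same strain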; conditions: S. cerevisiae mlh1 strain growth inhibition, active compounds read high
Procedure, shortened: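 Test agents were incubated with yeast bearing a defined DNA damage repair or cell cycle control alteration; values are growth inhibition normalised to vehicle-treated cultures.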

[14] = NCI Yeast Anticancer Drug Screen. Data for the sgs1 strain (AID 173);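 also: 0% = growth of vehicle-only control cultures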; conditions: S. cerevisiae sgs1 mutant, active compounds read high
Procedure, shortened: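 Strain with an altered DNA repair or cell cycle pathway exposed to compound. Growth then measured. Value = inhibition versus vehicle control.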

[15] = NCI Yeast Anticancer Drug Screen. Data for the mlh1 rad18 strain (AID 175); conditions: S. cerevisiae mlh1 rad18 strain growth inhibition, active compounds read high
Procedure, shortened: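 A repair-deficient yeast strain is exposed to test compound, and growth is scored relative to vehicle-treated controls.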

[16] = NCI Yeast Anticancer Drug Screen. Data for the rad18 strain (AID 177); conditions: S. cerevisiae rad18 mutant growth inhibition, active compounds read high
Procedure, shortened: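 DNA-repair-defective yeast; compound treatment; growth inhibition scored against vehicle.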

[17] = at 5.0 µM (retest, dose inferred, filed as 0.5)
[18] = at 50.0 µM (retest, dose inferred, filed as 5.0)

Compound: N#CSc1ccc(S(N)(=O)=O)cc1
- growth inhibition ([1]; at 1.2 µM): -51%
- growth inhibition ([1]; at 3.7 µM): -48%
- growth inhibition ([1]; at 11.0 µM): -51%
- growth inhibition ([1]; at 33.0 µM): -1%
- growth inhibition ([1]; at 100.0 µM): 64%
- growth inhibition ([2]; at 1.2 µM): -43%
- growth inhibition ([2]; at 3.7 µM): -50%
- growth inhibition ([2]; at 11.0 µM): -31%
- growth inhibition ([2]; at 33.0 µM): -9%
- growth inhibition ([2]; at 100.0 µM): 53%
- growth inhibition ([3]; at 1.2 µM): -67%
- growth inhibition ([3]; at 3.7 µM): -50%
- growth inhibition ([3]; at 11.0 µM): -91%
- growth inhibition ([3]; at 33.0 µM): -86%
- growth inhibition ([3]; at 100.0 µM): -14%
- growth inhibition ([4]; at 1.2 µM): -81%
- growth inhibition ([4]; at 3.7 µM): -91%
- growth inhibition ([4]; at 11.0 µM): -44%
- growth inhibition ([4]; at 33.0 µM): -62%
- growth inhibition ([4]; at 100.0 µM): 46%
- growth inhibition ([5]; at 1.2 µM): -55%
- growth inhibition ([5]; at 3.7 µM): -39%
- growth inhibition [5, 17]: 51%
- growth inhibition ([5]; at 11.0 µM): -36%
- growth inhibition ([5]; at 33.0 µM): 17%
- growth inhibition [5, 18]: 97% (active)
- growth inhibition ([5]; at 50.0 µM): 56.9%
- growth inhibition ([5]; at 100.0 µM): 73% (active)
- growth inhibition ([6]; at 1.2 µM): -84%
- growth inhibition ([6]; at 3.7 µM): -60%
- growth inhibition [6, 17]: 51%
- growth inhibition ([6]; at 11.0 µM): -37%
- growth inhibition ([6]; at 33.0 µM): -2%
- growth inhibition [6, 18]: 95% (active)
- growth inhibition ([6]; at 50.0 µM): 47.6%
- growth inhibition ([6]; at 100.0 µM): 63%
- growth inhibition ([7]; at 1.2 µM): -36%
- growth inhibition ([7]; at 3.7 µM): -43%
- growth inhibition ([7]; at 11.0 µM): -51%
- growth inhibition ([7]; at 33.0 µM): -30%
- growth inhibition ([7]; at 100.0 µM): 3%
- growth inhibition [8, 17]: 0%
- growth inhibition [8, 18]: 85% (active)
- growth inhibition ([8]; at 50.0 µM): 62.1%
- growth inhibition ([9]; at 1.2 µM): -27%
- growth inhibition ([9]; at 3.7 µM): -13%
- growth inhibition ([9]; at 11.0 µM): 2%
- growth inhibition ([9]; at 33.0 µM): 29%
- growth inhibition ([9]; at 100.0 µM): 66%
- growth inhibition [10, 17]: 64%
- growth inhibition [10, 18]: 82% (active)
- growth inhibition ([10]; at 50.0 µM): 41.4%
- growth inhibition ([11]; at 1.2 µM): -23%
- growth inhibition ([11]; at 3.7 µM): -37%
- growth inhibition [11, 17]: 5%
- growth inhibition ([11]; at 11.0 µM): -17%
- growth inhibition ([11]; at 33.0 µM): 37%
- growth inhibition [11, 18]: 86% (active)
- growth inhibition ([11]; at 50.0 µM): 75.8% (active)
- growth inhibition ([11]; at 100.0 µM): 79% (active)
- growth inhibition ([12]; at 1.2 µM): -48%
- growth inhibition ([12]; at 3.7 µM): -45%
- growth inhibition ([12]; at 11.0 µM): -32%
- growth inhibition ([12]; at 33.0 µM): -25%
- growth inhibition ([12]; at 100.0 µM): 50%
- growth inhibition ([13]; at 1.2 µM): -65%
- growth inhibition ([13]; at 3.7 µM): -44%
- growth inhibition ([13]; at 11.0 µM): -33%
- growth inhibition ([13]; at 33.0 µM): 8%
- growth inhibition ([13]; at 100.0 µM): 64%
- growth inhibition ([14]; at 1.2 µM): -68%
- growth inhibition ([14]; at 3.7 µM): -67%
- growth inhibition ([14]; at 11.0 µM): -21%
- growth inhibition ([14]; at 33.0 µM): 9%
- growth inhibition ([14]; at 100.0 µM): 65%
- growth inhibition [15, 17]: 40%
- growth inhibition [15, 18]: 98% (active)
- growth inhibition ([15]; at 50.0 µM): 59.1%
- growth inhibition ([16]; at 1.2 µM): -47%
- growth inhibition ([16]; at 3.7 µM): -45%
- growth inhibition ([16]; at 11.0 µM): -57%
- growth inhibition ([16]; at 33.0 µM): 28%
- growth inhibition ([16]; at 100.0 µM): 81% (active)

Compound: CN1CCc2ccccc2C1Cc1ccccc1NC(=O)c1sc2ccccc2c1Cl (stereo unspecified)
- growth inhibition ([1]; at 1.2 µM): -35%
- growth inhibition ([1]; at 3.7 µM): -38%
- growth inhibition ([1]; at 11.0 µM): -15%
- growth inhibition ([1]; at 33.0 µM): -8%
- growth inhibition ([1]; at 100.0 µM): 93% (active)
- growth inhibition ([2]; at 1.2 µM): -23%
- growth inhibition ([2]; at 3.7 µM): -22%
- growth inhibition ([2]; at 11.0 µM): -13%
- growth inhibition ([2]; at 33.0 µM): 22%
- growth inhibition ([2]; at 100.0 µM): 88% (active)
- growth inhibition ([3]; at 1.2 µM): -21%
- growth inhibition ([3]; at 3.7 µM): -9%
- growth inhibition ([3]; at 11.0 µM): 19%
- growth inhibition ([3]; at 33.0 µM): 68%
- growth inhibition ([3]; at 100.0 µM): 83% (active)
- growth inhibition ([4]; at 1.2 µM): -19%
- growth inhibition ([4]; at 3.7 µM): -24%
- growth inhibition ([4]; at 11.0 µM): 19%
- growth inhibition ([4]; at 33.0 µM): 95% (active)
- growth inhibition ([4]; at 100.0 µM): 93% (active)
- growth inhibition ([5]; at 1.2 µM): -33%
- growth inhibition ([5]; at 3.7 µM): -36%
- growth inhibition [5, 17]: 8%
- growth inhibition ([5]; at 11.0 µM): -22%
- growth inhibition ([5]; at 33.0 µM): 29%
- growth inhibition [5, 18]: 97% (active)
- growth inhibition ([5]; at 50.0 µM): 96.8% (active)
- growth inhibition ([5]; at 100.0 µM): 90% (active)
- growth inhibition ([6]; at 1.2 µM): -39%
- growth inhibition ([6]; at 3.7 µM): -29%
- growth inhibition [6, 17]: -7%
- growth inhibition ([6]; at 11.0 µM): -2%
- growth inhibition ([6]; at 33.0 µM): 36%
- growth inhibition [6, 18]: 68%
- growth inhibition ([6]; at 50.0 µM): 98% (active)
- growth inhibition ([6]; at 100.0 µM): 92% (active)
- growth inhibition ([7]; at 1.2 µM): -50%
- growth inhibition ([7]; at 3.7 µM): -40%
- growth inhibition ([7]; at 11.0 µM): -24%
- growth inhibition ([7]; at 33.0 µM): 89% (active)
- growth inhibition ([7]; at 100.0 µM): 93% (active)
- growth inhibition [8, 17]: -7%
- growth inhibition [8, 18]: 99% (active)
- growth inhibition ([8]; at 50.0 µM): 99% (active)
- growth inhibition ([9]; at 1.2 µM): 14%
- growth inhibition ([9]; at 3.7 µM): 7%
- growth inhibition ([9]; at 11.0 µM): 14%
- growth inhibition ([9]; at 33.0 µM): 62%
- growth inhibition ([9]; at 100.0 µM): 93% (active)
- growth inhibition [10, 17]: -10%
- growth inhibition [10, 18]: 60%
- growth inhibition ([10]; at 50.0 µM): 77.3% (active)
- growth inhibition ([11]; at 1.2 µM): -54%
- growth inhibition ([11]; at 3.7 µM): -22%
- growth inhibition [11, 17]: 7%
- growth inhibition ([11]; at 11.0 µM): -33%
- growth inhibition ([11]; at 33.0 µM): 22%
- growth inhibition [11, 18]: 94% (active)
- growth inhibition ([11]; at 50.0 µM): 97.5% (active)
- growth inhibition ([11]; at 100.0 µM): 92% (active)
- growth inhibition ([12]; at 1.2 µM): -13%
- growth inhibition ([12]; at 3.7 µM): -13%
- growth inhibition ([12]; at 11.0 µM): -3%
- growth inhibition ([12]; at 33.0 µM): 89% (active)
- growth inhibition ([12]; at 100.0 µM): 93% (active)
- growth inhibition ([13]; at 1.2 µM): -22%
- growth inhibition ([13]; at 3.7 µM): -16%
- growth inhibition ([13]; at 11.0 µM): 8%
- growth inhibition ([13]; at 33.0 µM): 90% (active)
- growth inhibition ([13]; at 100.0 µM): 93% (active)
- growth inhibition ([14]; at 1.2 µM): -25%
- growth inhibition ([14]; at 3.7 µM): -20%
- growth inhibition ([14]; at 11.0 µM): 18%
- growth inhibition ([14]; at 33.0 µM): 90% (active)
- growth inhibition ([14]; at 100.0 µM): 89% (active)
- growth inhibition [15, 17]: -8%
- growth inhibition [15, 18]: 93% (active)
- growth inhibition ([15]; at 50.0 µM): 98.2% (active)
- growth inhibition ([16]; at 1.2 µM): -38%
- growth inhibition ([16]; at 3.7 µM): -23%
- growth inhibition ([16]; at 11.0 µM): -16%
- growth inhibition ([16]; at 33.0 µM): 26%
- growth inhibition ([16]; at 100.0 µM): 90% (active)
